# Measured values reported in PubChem BioAssay.
# Active and inactive are the calls of the source. Unless noted, the rule behind the calls is not given here.
# What was measured:
# [1] = compounds binding Alexa647 anti-His antibody – biochemical, small-molecule microarray, 635 nm fluorescence, artefact control for SMM control protein annotation, primary screen (AID 1128); settings: higher = more signal;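 note: score merges feature fluorescence with signal-to-noise for each printed compound spot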
# [2] = tested on: Human papillomavirus type 1a E7 protein (residues 1-88); assay: HPV1a E7 small-molecule binders, primary screen, biochemical, small-molecule microarray, residues 1-88, 635 nm (AID 1129); settings: small-molecule microarray binding, fluorescence 635 nm; higher = more signal
# [3] = molecular target: Focal adhesion kinase 1 (Homo sapiens) (UniProt Q05397); assay: PTK2 protein binding on printed compound slides – biochemical, small-molecule microarray, 635/667 nm fluorescence, BSA, DTT, primary screen (AID 1130); settings: 635 nm fluorescence, higher = more signal;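 note: composite of spot emission at 667 nm and signal to noise over triplicate slides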
# [4] = tested on: Fibrinogen (Alexa647-labelled); assay: Alexa647-fibrinogen binding to printed small molecules – biochemical, small-molecule microarray, 635/667 nm fluorescence, artefact control for SMM control-protein annotation, profiling panel (AID 1131); settings: fibrinogen-A647 binding fluorescence, higher = more signal;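 note: z-score merges 667 nm fluorescence with per-spot signal-to-noise over triplicate slides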
# [5] = molecular target: Follistatin (Homo sapiens) (UniProt P19883); assay: FST protein binding to printed compounds – biochemical, small-molecule microarray, 635/667 nm fluorescence, primary screen (AID 1132); settings: 635 nm fluorescence, higher = more signal
# [6] = molecular target: Fibroblast growth factor 2 (Homo sapiens) (UniProt P09038); assay: basic fibroblast growth factor binding to printed compounds – biochemical, small-molecule microarray, 635/667 nm fluorescence, primary screen (AID 1133); settings: FGF2, fluorescence 635/667, higher = more signal
# [7] = JC-1 mitochondrial potential readout, lung cancer cells – cell-based, A549, JC-1 fluorescence, basal, 24 h, 100 nL, profiling panel (AID 1138); settings: higher = more signal;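 note: A549 lung adenocarcinoma cells under basal conditions with no added stimulus; test concentration not given here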
# Lefty1 = Lefty1 protein binding to printed compounds – biochemical, small-molecule microarray, 635/667 nm fluorescence, primary screen (AID 1139); settings: fluorescence 635/667, higher = more signal
# [8] = tested on: wheat germ agglutinin (Triticum aestivum), Alexa647-labelled; assay: Alexa647-WGA lectin binding to printed small molecules – biochemical, small-molecule microarray, 635/667 nm fluorescence, artefact control for SMM control-protein annotation, profiling panel (AID 1140); settings: WGA-A647 binding, 635 nm fluorescence, higher = more signal;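 note: score merges 667 nm feature emission with signal to noise over triplicate slides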
# [9] = molecular target: Luciferin 4-monooxygenase (Photinus pyralis) (UniProt P08659); assay: inhibition of purified Photinus pyralis luciferase – biochemical, luminescence, purified enzyme, 2006 set, primary screen (AID 1141); settings: purified firefly luciferase, SteadyGlo luminescence, 30 min; higher = more signal, called active from +8 up or from −8 down;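 note: cell-free assay with purified firefly luciferase at 100 ng per well in PBS; test concentration not given here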
# [10] = tested on: Wnt5a (protein binding on small-molecule microarray); assay: small molecules binding Wnt5a protein – biophysical, small-molecule microarray, 635/667 nm fluorescence, primary screen (AID 1142); settings: 635 nm fluorescence, higher = more signal;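 note: fluorescence read at 667 nm with signal to noise per printed feature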
# [11] = ATP-based viability of Huh7 replicon cells – cell-based, CellTiter-Glo luminescence, basal, 48 h, cytotoxicity control for HCV replication inhibitor project, primary screen (AID 1143); settings: higher = more signal, called active from +8 up or from −8 down;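 note: Huh7 hepatoma cells carrying a hepatitis C replication reporter with no stimulus; test concentration not given here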
# [12] = Pseudomonas biofilm growth suppression – PAO1 strain, BacTiter-Glo luminescence, LB-PBS, primary screen (AID 1144); settings: P. aeruginosa PAO1 biofilm, 12 h, higher = more signal
# [13] = basal CRE-LacZ reporter activity in PC12 – cell-based, unstimulated, primary screen (AID 1145); settings: no forskolin, luminescence, 4.5 h, higher = more signal, called active from +8 up or from −8 down
# [14] = forskolin-driven CRE-LacZ activity in PC12 – cell-based, CRE-LacZ reporter, forskolin-stimulated, primary screen (AID 1146); settings: luminescence, 4.5 h, higher = more signal, called active from +8 up or from −8 down;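 note: PC12 cells with 6xCRE LacZ reporter stimulated by forskolin 10 µM; beta-galactosidase reporter signal reflecting CREB driven transcription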
# [15] = molecular target: Streptavidin (Streptomyces avidinii) (UniProt P22629); assay: compounds binding control protein streptavidin – biophysical, small-molecule microarray, 635/667 nm fluorescence, artefact control for SMM compound annotation, primary screen (AID 1147); settings: higher = more signal;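 note: signal reflects streptavidin binding to arrayed compounds as a control protein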
# [16] = probe aInhba binding on compound microarray – biochemical, small-molecule microarray, 635/667 nm fluorescence, primary screen (AID 1148); settings: higher = more signal;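 note: score merges 667nm spot fluorescence with signal-to-noise for antibody binding to printed compounds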
# Torsin-1A (Homo sapiens) [17] = molecular target: Torsin-1A (Homo sapiens) (UniProt O14656); assay: TOR1A wild-type binding on microarray – cell lysate, small-molecule microarray, lysate, 635/667 nm, primary screen (AID 1149); settings: COS7 hTOR1A-WT lysate, 635 nm fluorescence, higher = more signal
# Torsin-1A (Homo sapiens) [18] = molecular target: Torsin-1A (Homo sapiens) (UniProt O14656); assay: torsin A mutant lysate binding on microarrays – cell lysate, small-molecule microarray, COS7 lysate, 635/667 nm fluorescence, primary screen (AID 1150); settings: COS7 hTOR1A mutant lysate, 635 nm fluorescence, higher = more signal;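 note: score pools 667 nm emission and signal to noise measuring lysate protein binding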
# [19] = tested on: Sonic hedgehog protein (Shh); assay: Sonic hedgehog microarray binding compounds – biochemical, small-molecule microarray, 635/667 nm fluorescence, primary screen (AID 1151); settings: 635 nm fluorescence, higher = more signal;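 note: Shh protein binding to compounds spotted on small-molecule microarray slides; score combines spot fluorescence intensity with signal-to-noise across triplicate slides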
# Torsin-1A (Homo sapiens), sequence (O14656 whole entry, looked up): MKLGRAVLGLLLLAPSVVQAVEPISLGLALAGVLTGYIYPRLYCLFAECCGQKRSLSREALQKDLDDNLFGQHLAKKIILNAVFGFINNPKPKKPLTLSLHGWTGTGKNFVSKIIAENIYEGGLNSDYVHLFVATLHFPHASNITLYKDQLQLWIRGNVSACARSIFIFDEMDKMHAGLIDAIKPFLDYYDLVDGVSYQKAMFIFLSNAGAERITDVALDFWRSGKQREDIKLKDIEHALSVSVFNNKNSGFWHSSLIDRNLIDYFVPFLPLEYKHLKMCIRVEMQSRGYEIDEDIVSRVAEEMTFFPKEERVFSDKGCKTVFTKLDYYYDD
# Follistatin (Homo sapiens), sequence (P19883 whole entry, looked up): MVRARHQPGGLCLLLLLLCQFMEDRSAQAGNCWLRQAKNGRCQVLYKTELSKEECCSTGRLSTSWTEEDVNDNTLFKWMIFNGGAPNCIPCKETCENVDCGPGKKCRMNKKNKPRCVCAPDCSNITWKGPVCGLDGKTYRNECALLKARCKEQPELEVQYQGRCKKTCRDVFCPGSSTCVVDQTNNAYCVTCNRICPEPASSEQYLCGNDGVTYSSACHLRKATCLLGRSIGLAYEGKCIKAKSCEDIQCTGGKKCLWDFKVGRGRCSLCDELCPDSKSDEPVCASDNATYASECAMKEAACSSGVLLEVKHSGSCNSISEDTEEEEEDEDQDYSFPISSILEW
# Streptavidin (Streptomyces avidinii), sequence (P22629 whole entry, looked up): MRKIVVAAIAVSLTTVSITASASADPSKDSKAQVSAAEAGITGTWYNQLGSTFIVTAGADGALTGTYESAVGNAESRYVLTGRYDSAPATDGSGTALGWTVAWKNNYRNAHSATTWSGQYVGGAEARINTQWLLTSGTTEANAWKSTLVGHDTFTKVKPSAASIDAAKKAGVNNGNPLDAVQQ
# Focal adhesion kinase 1 (Homo sapiens), sequence (Q05397 whole entry, looked up): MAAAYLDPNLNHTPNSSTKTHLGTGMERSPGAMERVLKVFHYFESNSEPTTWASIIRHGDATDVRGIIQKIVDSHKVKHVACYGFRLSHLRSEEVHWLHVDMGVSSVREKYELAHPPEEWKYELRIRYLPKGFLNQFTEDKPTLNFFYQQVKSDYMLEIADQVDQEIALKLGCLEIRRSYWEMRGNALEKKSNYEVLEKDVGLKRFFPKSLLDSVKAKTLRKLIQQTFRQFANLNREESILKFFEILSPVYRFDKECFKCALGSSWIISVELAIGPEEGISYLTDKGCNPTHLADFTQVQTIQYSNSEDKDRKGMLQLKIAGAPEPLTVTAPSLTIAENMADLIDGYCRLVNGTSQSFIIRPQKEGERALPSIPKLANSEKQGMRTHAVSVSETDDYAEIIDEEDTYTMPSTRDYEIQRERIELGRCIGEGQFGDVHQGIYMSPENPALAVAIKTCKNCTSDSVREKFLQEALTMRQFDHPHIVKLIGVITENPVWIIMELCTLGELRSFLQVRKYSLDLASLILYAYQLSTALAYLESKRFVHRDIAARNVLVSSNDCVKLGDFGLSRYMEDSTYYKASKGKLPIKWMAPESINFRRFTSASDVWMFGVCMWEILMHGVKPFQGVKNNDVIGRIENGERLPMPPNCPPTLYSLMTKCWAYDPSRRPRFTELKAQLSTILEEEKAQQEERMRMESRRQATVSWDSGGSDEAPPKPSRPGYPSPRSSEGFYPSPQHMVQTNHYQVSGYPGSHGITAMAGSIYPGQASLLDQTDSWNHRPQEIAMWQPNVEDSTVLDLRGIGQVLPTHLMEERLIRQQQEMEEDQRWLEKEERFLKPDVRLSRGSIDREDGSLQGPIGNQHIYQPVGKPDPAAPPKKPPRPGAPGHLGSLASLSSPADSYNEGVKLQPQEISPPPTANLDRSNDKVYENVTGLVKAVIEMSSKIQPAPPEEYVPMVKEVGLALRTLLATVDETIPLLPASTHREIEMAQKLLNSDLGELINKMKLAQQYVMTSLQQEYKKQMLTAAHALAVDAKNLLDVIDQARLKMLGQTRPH
# Luciferin 4-monooxygenase (Photinus pyralis), sequence (P08659 whole entry, looked up): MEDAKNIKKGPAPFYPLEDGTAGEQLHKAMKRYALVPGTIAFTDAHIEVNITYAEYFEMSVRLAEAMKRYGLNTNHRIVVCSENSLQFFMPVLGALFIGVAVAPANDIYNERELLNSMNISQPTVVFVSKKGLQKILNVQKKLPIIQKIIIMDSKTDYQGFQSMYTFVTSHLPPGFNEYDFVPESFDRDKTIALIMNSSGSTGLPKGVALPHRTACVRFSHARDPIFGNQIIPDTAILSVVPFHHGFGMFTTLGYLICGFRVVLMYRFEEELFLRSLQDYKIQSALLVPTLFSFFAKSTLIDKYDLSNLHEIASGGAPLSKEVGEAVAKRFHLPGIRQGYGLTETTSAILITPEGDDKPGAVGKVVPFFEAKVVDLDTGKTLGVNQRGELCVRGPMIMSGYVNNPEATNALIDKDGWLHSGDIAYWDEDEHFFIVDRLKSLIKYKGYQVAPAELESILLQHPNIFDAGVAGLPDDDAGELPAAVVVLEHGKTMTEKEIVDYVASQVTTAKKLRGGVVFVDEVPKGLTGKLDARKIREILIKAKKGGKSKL
# Fibroblast growth factor 2 (Homo sapiens), sequence (P09038 whole entry, looked up): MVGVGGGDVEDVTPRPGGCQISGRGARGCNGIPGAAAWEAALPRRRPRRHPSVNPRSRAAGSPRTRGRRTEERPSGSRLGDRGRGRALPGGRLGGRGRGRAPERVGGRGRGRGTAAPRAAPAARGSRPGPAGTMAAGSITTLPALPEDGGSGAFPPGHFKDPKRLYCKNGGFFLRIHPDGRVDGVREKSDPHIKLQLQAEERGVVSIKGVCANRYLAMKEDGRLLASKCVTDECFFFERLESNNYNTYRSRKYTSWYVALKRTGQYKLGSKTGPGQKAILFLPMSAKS
SMILES,composite z-score [1],composite z-score [2],composite z-score [3],composite z-score [4],composite z-score [5],composite z-score [6],z-score [7],composite z-score (Lefty1),composite z-score [8],z-score [9],composite z-score [10],z-score [11],z-score [12],z-score [13],z-score [14],composite z-score [15],composite z-score [16],composite z-score (Torsin-1A (Homo sapiens) [17]),composite z-score (Torsin-1A (Homo sapiens) [18]),composite z-score [19]
CC(C)CN1CCc2nc(-c3ccccc3)c3c(c2CC1)CO[C@@H](C)C3,0.21,0.103,0.101,0.418,0.587,0.478,0.186,0.435,0.22,-0.227 (inactive),0.134,-0.388 (inactive),-0.705 (inactive),0.738 (inactive),-1.26 (inactive),-0.2,0.255,0.531,0.954,1.53
CO[C@@H]1COC(=O)CCC[C@@H](C)[C@H](OC)COC(=O)CCC[C@H]1C,0.463,0.077,-0.217,-0.0557,0.513,0.685,-0.598,0.958,-0.261,1.17 (inactive),-0.0665,-0.459 (inactive),-0.276 (inactive),-0.152 (inactive),0.273 (inactive),0.0601,-0.0405,0.978,0.662,0.533
CC1CC/C=C\[C@H]2OC34C=CCN(Cn5nnc6ccccc65)C(=O)[C@H]3N(CCO)C(=O)[C@@H]4C2C(=O)O1 (stereo not given in full),0.885,1.16,1.42,-1.14,-0.312,-1.35,-0.547,-0.428,1.24,-1.98 (inactive),-0.335,-2.74 (inactive),-2.49 (inactive),-1.44 (inactive),-1.01 (inactive),-0.923,-0.0719,2.73,2.11,-0.0981
O=C1[C@H]2[C@H]3[C@H](O)[C@H](O)CC(=NOC[C@@H](O)COCc4ccco4)[C@@H]3CC[C@H]2C(=O)N1c1ccc(F)cc1F,-0.0634,0.126,-0.358,-0.313,0.532,0.646,-0.808,0.59,-0.385,1.03 (inactive),0.0016,-1.7 (inactive),1.85 (inactive),-0.475 (inactive),-0.0097 (inactive),-0.195,-0.231,1.13,0.516,0.749
COC(=O)[C@H](C)NC(=O)CCC1CC(OC(=O)NCc2cccc3ccccc23)CC2(CCCC(COC(=O)NCCc3ccc(Cl)cc3)O2)O1 (stereo not given in full),0.591,1.06,0.178,0.228,0.225,0.212,0.179,1.03,0.411,0.632 (inactive),-0.173,-0.006 (inactive),-0.494 (inactive),0.2 (inactive),0.45 (inactive),0.558,-0.152,0.405,0.353,0.569
CC(C)=CCCC(C)=CCON=C1[C@H]2CCn3c(=O)n(Cc4cc5c(cc4Cl)OCO5)c(=O)n3[C@H]2[C@H](O)[C@@H]2O[C@H]12,0.321,0.349,0.138,0.544,0.908,0.367,-0.939,0.889,-0.0863,0.196 (inactive),0.0888,0.148 (inactive),0.138 (inactive),0.336 (inactive),0.392 (inactive),0.813,-0.128,1.62,0.718,0.563
CCN(CC)c1ccc(N2CC=CC34O[C@@H]5/C=C\CCC(C)OC(=O)C5[C@H]3C(=O)N(CCCO)[C@@H]4C2=O)cc1 (stereo not given in full),0.494,-0.191,-0.216,-0.892,-0.247,-0.615,0.881,-0.784,-0.529,-0.936 (inactive),0.0023,-0.682 (inactive),3.06 (inactive),0.0564 (inactive),-0.102 (inactive),-0.946,-0.211,1.23,2.02,-0.403
Cn1cccc1C(O)C1C=CC2C(=O)NC(=O)C2N1Nc1ccccn1 (stereo not given),0.195,-0.789,-0.35,-0.0084,0.776,0.126,-1.96,0.097,1.03,-1.41 (inactive),0.0956,-3.04 (inactive),0.465 (inactive),-0.326 (inactive),0.583 (inactive),0.126,-0.231,0.3,0.197,0.64
CCc1cc2c(nc1CC)CCN(CCC(C)=NOC(C)CN1CCCc3nc(C)c(C)cc31)C2 (stereo not given),-0.295,0.973,0.63,0.398,1.31,0.631,1.2,1.29,0.467,0.62 (inactive),0.56,-0.0844 (inactive),-0.129 (inactive),1.14 (inactive),0.534 (inactive),0.854,0.341,1.31,0.748,1.35
COC(=O)C1=C(C)N(Cc2ccccc2)[C@]23O[C@](C(=O)OC)(C(=O)N2[C@@H]1c1ccccc1)[C@H]1CCOC(=O)[C@H]13,0.038,0.192,0.149,0.628,0.384,0.52,0.328,1.41,0.84,-0.431 (inactive),0.313,-0.147 (inactive),-1.02 (inactive),0.286 (inactive),-0.213 (inactive),0.0391,-0.0118,0.252,0.22,1.05
